Screening data deposited in PubChem BioAssay by The Scripps Research Institute Molecular Screening Center.
An excerpt weighted towards active compounds, which were near 4.8% of everything screened.
SMARCA2 act = SMARCA2 function activation, primary screen | MG213 cells, MMTV-luciferase reporter, dexamethasone, overnight | activation, % at 9.1 µM | 370,000 tested, 1% active; in the data active = activation above about 7.8%;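 also: 0% = vehicle wells and 100% = reference activator wells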
ssDAF12 agonist = activators of S. stercoralis DAF-12 nuclear receptor; HEK293 ssDAF-12/GRIP1 lit1-tk-luc reporter, luminescence; % of 3 µM dafachronic acid response; activation, % at 6.8 µM; 370,000 tested, 1% active; AID 652126;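 active = activation above the mean over all tested compounds plus 3 SD, cut at about 0.9% in these data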;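 also: 0% = DMSO-only wells and 100% = 3 µM delta7-dafachronic acid wells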
DAX1 inh-1 = inhibitors of DAX1 repression of SF-1 activated StAR promoter | 370,000 tested, 1.1% active | HEK293T StAR-luciferase reporter, SF-1/DAX-1 repression relief | AID 652010 | inhibition, % at 6.8 µM;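 active = inhibition above the mean over all tested compounds plus 3 SD, cut at about 3.6% in these data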;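 also: 0% = DAX-1 cells with DMSO and 100% = cells lacking DAX-1 with DMSO; higher inhibition means more luminescence from relief of DAX-1 repression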
hgDAF-12 ag = activates the H. glycines DAF-12 receptor ligand-binding domain; 370,000 tested, 1.8% active; HEK293 GAL4-hgDAF12 UAS-luciferase reporter, agonist luminescence; normalized to butyrate control; activation, % at 6.8 µM;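 active = activation above a cutoff set at the mean of all screened compounds plus 3 SD, cut at about 10% in these data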;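 also: 0% = DMSO wells and 100% = sodium butyrate wells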
DAX1 inh-2 = inhibits human nuclear receptor DAX1; inhibition, % at 6.75 µM; HEK293 Gal4-DAX1 luciferase reporter, luminescence; 340,000 tested, 0.99% active; P51843;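 active = inhibition above the mean over all tested compounds plus 3 SD, cut at about 4.2% in these data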;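 also: 0% = DAX1-transfected cells with DMSO and 100% = empty-vector control cells with DMSO; inhibition shows as a rise in luminescence from relieved DAX1 repression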
Target sequence (P51843 207-470 limits assumed): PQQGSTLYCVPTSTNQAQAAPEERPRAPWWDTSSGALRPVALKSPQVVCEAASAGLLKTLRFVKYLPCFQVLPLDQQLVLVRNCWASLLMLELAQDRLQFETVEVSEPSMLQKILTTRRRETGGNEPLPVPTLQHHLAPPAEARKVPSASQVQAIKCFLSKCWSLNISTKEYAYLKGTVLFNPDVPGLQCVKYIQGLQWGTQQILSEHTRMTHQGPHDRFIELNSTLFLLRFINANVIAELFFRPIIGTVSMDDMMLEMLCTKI
hcDAF-12 act = H. contortus DAF-12 activation, primary screen; HEK293 hcDAF-12 lit1-tk-luc reporter, luminescence; 0% DMSO, 100% Δ7-dafachronic acid; activation, % at 6.8 µM; 370,000 tested, 1.4% active;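 active = activation above the mean of all tested compounds plus 3 SD, cut at about 5.5% in these data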;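 also: 100% = response to 3 µM Δ7-dafachronic acid high control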
DAX1 conf = confirmation of human DAX1 (NR0B1) inhibitors; inhibition, % at 6.8 µM; shares compounds with DAX1 inh-1; 2,400 tested, 87% active; HEK293T StAR-promoter luciferase reporter, SF-1/DAX-1 repression;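 active = inhibition above the average of every tested compound plus 3 SD, cut at about 3.8% in these data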;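 also: 0% = DAX-1 cells with DMSO and 100% = no DAX-1 control cells with DMSO; active compounds raise luminescence by relieving repression of the StAR reporter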
SF1 mutant ctr = counter-screen for DAX1 inhibitors: nonselective inhibitors with SF-1 AF2 mutant; HEK293 StAR-luciferase, luminescence; 2,400 tested, 78% active; inhibition, % at 6.8 µM; shares compounds with DAX1 inh-1; AID 652136;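 active = inhibition above the mean of all tested compounds plus 3 SD, cut at about 3% in these data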;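 also: 0% = DAX-1 transfected cells with DMSO and 100% = cells without DAX-1 with DMSO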
SMARCA2 conf = SMARCA2 activation, confirmation screen | AID 652260 | 3,500 tested, 30% active | MG213 cells, MMTV-luciferase with dexamethasone, luminescence, overnight; MG213 cells expressing E1A, Rb sequestered; DMSO wells 0%, reference activator 100% | activation, % at 9.1 µM | shares compounds with SMARCA2 act;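 active = activation above its plate's cutoff, the mean activation of tested wells plus 3 SD, cut at about 7.9% in these data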
VP16 Luc act = GAL4-VP16 reporter activation counter-screen. activation, % at 9.1 µM. shares compounds with SMARCA2 act. HEK293 GAL4-VP16 pG5luc reporter, luciferase luminescence; scaled: DMSO wells 0%, SAHA wells 100%. 3,500 tested, 41% active. AID 686939;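 active = activation above the solvent-only control well mean plus 3 SD, averaged across control plates, cut at about 5.2% in these data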
LXR ag = activates human LXR-beta, counter-screen for hcDAF-12 agonists. activation, % at 6.8 µM. HEK293 Gal4-LXR tk-luc reporter, luminescence, 24 h; normalized: DMSO 0%, positive control 100%. shares compounds with hcDAF-12 act. 3,400 tested, under 10 active;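 active = mean percent activation of the reporter above a cutoff set as the average over tested compounds plus their standard deviation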
Target sequence (P55055 whole entry, looked up, the tested form may be a part): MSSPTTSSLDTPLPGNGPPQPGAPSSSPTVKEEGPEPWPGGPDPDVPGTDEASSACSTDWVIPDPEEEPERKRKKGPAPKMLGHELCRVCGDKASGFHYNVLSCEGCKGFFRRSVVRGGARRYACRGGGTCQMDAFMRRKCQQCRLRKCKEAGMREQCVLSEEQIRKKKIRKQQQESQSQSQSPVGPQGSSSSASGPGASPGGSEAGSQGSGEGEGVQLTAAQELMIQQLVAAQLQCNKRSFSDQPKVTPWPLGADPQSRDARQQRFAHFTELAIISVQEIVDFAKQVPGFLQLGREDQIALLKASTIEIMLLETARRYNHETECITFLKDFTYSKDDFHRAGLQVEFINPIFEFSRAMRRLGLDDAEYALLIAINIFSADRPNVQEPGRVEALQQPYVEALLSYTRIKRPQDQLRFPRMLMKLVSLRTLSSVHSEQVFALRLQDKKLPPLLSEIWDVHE
hcDAF12 conf = hcDAF-12 agonism, confirmation assay; shares compounds with hcDAF-12 act; HEK293 hcDAF-12 lit1-tk-luc reporter, luminescence; % of Δ7-dafachronic acid response; activation, % at 6.8 µM; 3,400 tested, 61% active; AID 743032;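 active = mean activation across triplicate tests above the threshold derived from the earlier primary screen, cut at about 5.5% in these data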;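 also: 0% = DMSO only wells and 100% = 3 µM Δ7-dafachronic acid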
hgDAF12 ag = hgDAF-12 agonism, confirmation assay; shares compounds with hgDAF-12 ag; HEK293 GAL4-hgDAF12 luciferase reporter, agonist mode; percent of butyrate response; activation, % at 6.8 µM; 3,300 tested, 80% active; AID 743050;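 active = mean activation over triplicate wells above the hit cutoff derived from the earlier primary screen, cut at about 11% in these data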;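 also: 0% = DMSO low control and 100% = 2 mM sodium butyrate high control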
LXR ag 2 = counter-screen for DAF-12 agonists: agonists of human LXR-beta. activation, % at 6.8 µM. HEK293 Gal4-LXR luciferase reporter, 24 h. 3,300 tested, under 10 active. AID 743051. shares compounds with hgDAF-12 ag;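 active = mean activation of the triplicate above a set limit carried over from the primary screen, none filed active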
The depositor's hits bear a star; . = no result shown.

SMILES | SMARCA2 act | ssDAF12 agonist | DAX1 inh-1 | hgDAF-12 ag | DAX1 inh-2 | hcDAF-12 act | DAX1 conf | SF1 mutant ctr | hgDAF12 ag | LXR ag 2 | others
Cc1nn(-c2ccccc2)c(Cl)c1/C=N/NC(=O)c1[nH]ncc1Br | 3 | 1 | 12* | 15* | -2 | 6.0* | 13* | 7.3* | 15* | 1
CCCOc1ccc(N2C(=O)CC(N(CCc3ccc(OC)c(OC)c3)C(=S)Nc3ccccc3)C2=O)cc1 (stereo unspecified) | . | . | . | . | 0 | . | . | . | . | .
Cc1ccc(O)c(-c2cc(C(=O)Nc3cccnc3)[nH]n2)c1 | 7 | 0 | 4.8* | 19* | 7.0* | 2 | 13* | 6.2* | 13* | 1
Cc1ccc(C)n1NC(=O)c1ccccc1[N+](=O)[O-] | -1 | -1 | 0 | 3 | 0 | -1 | . | . | . | .
O=C(/C=C/c1ccc(Cl)cc1Cl)Nc1cccc(S(=O)(=O)NC2=NCCC2)c1 | 1 | 0 | 5.4* | 18* | 0 | 4 | 9.4* | 5.0* | 14* | 1
Cc1ccnc(N2C(=O)c3ccccc3C2O)c1 (stereo unspecified) | 5 | 0 | 7.1* | 16* | 2 | 6.7* | 11* | 7.4* | 16* | 1 | LXR ag=1;hcDAF12 conf=3
O=C(c1cccn2c(=O)c3cc(Br)ccc3nc12)N1CCN(c2ccccn2)CC1 | -2 | -1 | 1 | 0 | 0 | 4 | . | . | . | .
N#CC(Cc1ccc(OC(F)F)cc1)c1nc2ccccc2[nH]1 (stereo unspecified) | 2 | -1 | 2 | 6 | 0 | 1 | . | . | . | .
COc1ccccc1NC(=O)CSc1nnc(-c2ccc(C)cc2)o1 | 6 | 0 | 6.3* | 14* | 1 | 4 | 15* | 8.3* | 17* | 1
N/C(=N\OC(=O)/C=C/c1ccccc1)c1ccccn1 | 7 | 1 | 5.9* | 13* | 1 | 7.0* | 11* | 6.6* | 14* | 1 | LXR ag=1;hcDAF12 conf=3
CCc1sc(C(=O)Nc2ncccc2O)cc1C | 2 | 1.0* | 22* | 22* | -2 | 7.9* | 15* | 6.2* | 26* | 1 | LXR ag=1;hcDAF12 conf=7.9*
O=Nc1c2cc(-c3ccccc3)[nH]nc-2c2ccccc12 | 8.5* | 2.7* | 5.8* | 23* | 0 | 20* | 5.4* | 1 | 12* | 1 | SMARCA2 conf=9.8*;VP16 Luc act=5.5*;LXR ag=2;hcDAF12 conf=19*
O=C(Nc1cccc(Cl)c1Cl)Nn1cnnc1 | -1 | 0 | 2 | 1 | 1 | 1 | . | . | . | .
Cc1nn(-c2ccccc2)c(C)c1/C=N/Nc1nc2ccccc2[nH]1 | 6 | 1.8* | 6.4* | 22* | 1 | 9.1* | 17* | 8.5* | 17* | 1 | LXR ag=2;hcDAF12 conf=8.9*
Cc1cccc(NC(=O)c2ccc3ccccc3n2)c1C | -1 | 2.8* | 6.4* | 17* | 3 | 23* | 11* | 7.5* | 25* | 1 | LXR ag=2;hcDAF12 conf=19*
CCCCCCN1C=CC(=C2C(=O)c3ccccc3C2=O)C=C1 | 8 | 1.1* | 9.4* | 14* | -2 | 8.6* | 0 | -4 | 6 | 1 | LXR ag=1;hcDAF12 conf=6.1*
Cc1ccc(NC(=O)COc2ccccc2C=O)cc1Cl | 5 | 1 | 4.5* | 20* | 0 | 5.8* | 9.6* | 5.4* | 15* | 1
Cc1ccc(-c2cc(-c3ccccc3O)nc(N/N=C/c3cccnc3)n2)cc1 | 1 | 0 | 0 | 2 | 3 | 0 | . | . | . | .
O=C(O)c1ccc(N/N=C/c2ccc(-c3ccccc3Cl)o2)cc1 | 0 | 1.3* | 9.2* | 24* | -1 | 9.8* | 26* | 11* | 12* | 1 | LXR ag=2;hcDAF12 conf=12*
Cc1ccc(CN2CC(C(=O)Nc3cc(C)ccn3)CC2=O)cc1 (stereo unspecified) | 10* | 0 | 11* | 22* | 2 | 3 | 12* | 3.1* | 22* | 0 | SMARCA2 conf=17*;VP16 Luc act=6.3*
COc1ccc(-c2cnc3c(-c4ccc(F)cc4)cnn3c2N)cc1 | 6 | 0 | 1 | 10 | 1 | 5 | . | . | . | .
COC(=O)C1=C(C)N(Cc2ccccc2C(F)(F)F)C(=NCc2ccccc2)NC1CCc1ccccc1 (stereo unspecified) | 2 | -1 | -1 | 3 | . | -1 | . | . | . | .
Cc1ccc(-c2cc(C(=O)Nc3c(C)n(C)n(-c4ccccc4)c3=O)no2)cc1 | 0 | -2 | -1 | -3 | 0 | -1 | . | . | . | .
Cc1cc(C)cc(-n2cccc2/C=C2/C(=N)N3C(=NC2=O)SN=C3S(C)(=O)=O)c1 | 0 | -1 | -1 | 1 | 1 | 1 | . | . | . | .
CCc1ccc(NC(=O)C2CCCN(S(=O)(=O)c3cnc[nH]3)C2)cc1 (stereo unspecified) | . | . | . | . | 0 | . | . | . | . | .
O=C(Cc1ccccn1)c1ccccc1 | 1 | -2 | 0 | 0 | 0 | -1 | . | . | . | .
CCC(c1ccccc1)c1nnc(NC(=O)c2ccco2)s1 (stereo unspecified) | 1 | -1 | 0 | 1 | . | -2 | . | . | . | .
O=C(Nc1csc([N+](=O)[O-])c1)Nc1ccccc1Cl | -3 | -1 | -1 | 2 | 2 | -1 | . | . | . | .
Cc1ccn2cc(-c3cccc(NC(=O)C(C)C)c3)nc2c1 | 3 | -1 | 1 | 7 | 0 | 3 | . | . | . | .
